# Source: the supplement of paper PMC6555819
# What was measured:
# Assay in all cases: PBM binding z-score (relative to random genomic background probes); higher = stronger binding; sequences stand for … in GC…GCGATTGACAGCGTAGAATGAAGG
# [1] = test system: PPARg:RXRa DBDmut IVT, anti-RXR (DBD mutation: RXRa K156A/R161A, NR concentration 270 nM, RXRa partner concentration 90 nM)
# Outline: (§1)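 Random background probes are the reference for binding z-scores. These scores derive from regression-normalized fluorescence on custom Agilent 4×180K protein-binding microarrays incubated 1 h with ligand-free nuclear receptor dimers. Binding was detected with antibodies against each partner (one per run).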
# [2] = test system: PPARg:RXRa IVT, anti-PPARg (NR concentration 270 nM, RXRa partner concentration 90 nM)
# Outline: as §1
# [3] = test system: PPARg DBDmut:RXRa IVT, anti-PPARg (DBD mutation: PPARg1 K132A/R137A, NR concentration 270 nM, RXRa partner concentration 90 nM)
# Outline: as §1
# [4] = test system: PPARg DBDmut IVT, anti-PPARg (DBD mutation: PPARg1 K132A/R137A, NR concentration 270 nM)
# Outline: as §1
# [5] = test system: PPARg homodimer (NR concentration 180 nM)
# Outline: as §1
# [6] = test system: PXR:RXRa (NR concentration 270 nM, RXRa partner concentration 90 nM)
# Outline: as §1
# [7] = test system: PXR homodimer (NR concentration 270 nM)
# Outline: as §1
# [8] = test system: RARa:RXR (NR concentration 270 nM, RXRa partner concentration 90 nM)
# Outline: as §1
# [9] = test system: RARa homodimer (NR concentration 270 nM)
# Outline: as §1
# [10] = test system: RARb:RXRa (NR concentration 270 nM, RXRa partner concentration 90 nM)
# Outline: as §1
# [11] = test system: RARb homodimer (NR concentration 270 nM)
# Outline: as §1
# [12] = test system: RARg:RXRa (NR concentration 270 nM, RXRa partner concentration 90 nM)
# Outline: as §1
# [13] = test system: RARg homodimer (NR concentration 270 nM)
# Outline: as §1
# [14] = test system: RXRa DBDmut IVT, anti-RXR (DBD mutation: RXRa K156A/R161A, NR concentration 90 nM)
# Outline: as §1
# [15] = test system: RXRa homodimer (NR concentration 180 nM)
# Outline: as §1
# [16] = test system: THRa:RXRa (NR concentration 90 nM, RXRa partner concentration 90 nM)
# Outline: as §1
# [17] = test system: THRa homodimer (NR concentration 90 nM)
# Outline: as §1
# [18] = test system: VDR homodimer (NR concentration 270 nM)
# Outline: as §1
Sequence,PBM binding z-score [1],PBM binding z-score [2],PBM binding z-score [3],PBM binding z-score [4],PBM binding z-score [5],PBM binding z-score [6],PBM binding z-score [7],PBM binding z-score [8],PBM binding z-score [9],PBM binding z-score [10],PBM binding z-score [11],PBM binding z-score [12],PBM binding z-score [13],PBM binding z-score [14],PBM binding z-score [15],PBM binding z-score [16],PBM binding z-score [17],PBM binding z-score [18]
TTAATGAGGTTAAAGATCAGGGAACGTGGCGTCG,4.2,4.61,2.12,1.16,1.89,2.4,0.342,3.61,1.1,2.33,0.917,2.56,1.52,1.68,4.02,2.89,0.742,1.14
TCATATAGGTAAACAGGAGAAAGTCCGTAAGTTA,4.08,2.77,0.715,0.615,0.67,0.188,0.377,0.0372,0.767,0.292,-0.0173,0.0941,0.0897,1.4,0.771,0.0424,-0.0606,0.309
AGAACGAGGGCAATGAGCTGATAGCACGGGTGGC,3.25,2.14,0.548,-0.351,-0.0817,0.131,0.0255,0.176,-0.301,2,0.707,1.15,1.22,1.19,0.871,0.598,-0.379,0.597
TCTAGCAGGCCAGAGTGTCACTCAAGAGGTACGG,0.735,0.187,-0.515,-1.96,-0.804,-0.229,-0.833,0.142,-1.77,0.361,0.119,0.145,0.167,-0.194,0.302,-0.304,-1.19,-0.738
CAGCCTAGGTCAGGGCCAGGATAGGAGGAACGTT,1.16,1.82,-0.747,-1.27,0.00488,0.262,-0.967,0.879,-0.655,3.49,2.32,3.04,3.91,-0.715,1.53,2.31,0.538,-0.171
CCGCGGAGGACAACAGGAGGTCAGAGCTGCCAGA,0.131,0.105,-1.44,-1.52,2.29,2.44,0.34,2.5,0.536,3.04,3.47,3.63,3.65,0.503,1.98,2.83,1.18,1.55
ATCGAAAGGTCGAAGGTGAGTAGACCCACCCGAA,-0.178,1.89,-0.438,0.456,1.74,2.69,0.121,4.23,0.557,3.83,2.17,4.35,4.04,1,5.53,1.87,-0.399,-0.0656
TCTAGCAGGCCAGAGGGTCACTCAGGAGGTACGG,1.15,0.889,-0.476,-0.637,0.195,1.35,-0.32,2.12,-0.425,2.28,2.75,2.62,1.67,0.0347,2.54,1.74,-0.132,0.271
ACTAGCAGGCCTAGGGTCACTCAAGATTAGTCCG,-0.156,0.917,-0.943,-1.16,1.39,2.65,0.0787,3.09,-0.643,2.44,2.83,2.61,2.35,0.221,3.15,3.27,2.26,1.07
ACAGAGAGGTGAGTGAAGGTAACTCAGCTGGACG,1.71,1.65,0.674,-0.716,0.508,0.337,0.0847,0.565,0.175,1.48,0.91,0.89,1.24,-0.227,0.647,2.59,0.294,-0.548
GCGACTGGGGCAAAGCGGGTTACCATAAGGTTGG,4.18,3.67,-0.432,-0.894,-0.11,0.293,-0.451,0.625,-0.887,0.922,0.945,0.446,0.469,-0.587,0.545,2.47,0.0771,-0.483
TCTATTAGTTGATTAGGGCAATCGAAACAGCGGA,2.23,1.29,0.785,0.869,1.1,0.568,0.192,0.781,1.56,0.778,0.402,0.658,0.528,0.966,0.804,0.453,0.15,0.435
CGTCCAAGGTCGAGGTCAGTGAAAGAGACTCGAA,1.1,2.35,-1.04,-1.22,1.43,3.59,0.491,3.61,-0.0434,4.39,4.16,4.8,5.32,2.57,4.65,3.93,2.42,2.96
CTACCAAGGTGATCAAGGTCGTTGATTACTATTC,1.11,1.31,0.364,-0.201,0.492,2.22,1.77,1.33,0.0994,1.32,1.47,0.906,0.808,1.42,1.11,2.71,1.55,2.33
TCTTGTAGATCAAAGGTTAAGAATGCCGAAGCCT,2.34,3.51,1.47,0.478,1.27,1.95,-0.149,2.85,0.414,1.87,1.48,1.72,0.719,0.824,3.46,1.35,-0.308,-0.101
CCTACTGGGCCATCAGGTCAGTGATATCAACGTT,4.12,4.95,-0.457,0.096,0.501,0.376,-0.631,0.801,-0.59,1.77,2.46,1.18,1.57,-0.413,0.552,2.19,1.78,0.319
CTCGAAAGGTCGTGCTCAGGTGAGCATACCAAAC,0.762,2.31,0.195,0.25,3.06,3.43,-0.196,4.74,-0.133,3.92,2.63,5.53,4.45,2.21,5.55,4.12,1.23,0.533
CGTCCAAGTTCAACTAAGGTAACGTAAAGCACGC,0.15,1.1,0.262,0.451,1.83,4.44,2.78,2.38,0.942,3.63,2.73,3.63,3.97,4.54,2.79,5.06,2.45,4.43
CCTACTGGACCACGAAAGGTCATTGATTCAGTGA,3.39,3.26,0.692,0.507,3.78,5.28,2.09,5.61,2.84,4.02,4.5,4.44,3.94,1.31,5.46,3.36,1.6,2.68
TCTGCCAGGTCAACGATGGTCAGCTAATCTGCTA,2.07,2.98,0.16,0.24,1.11,2.56,-0.453,2.89,-0.675,4.02,3.43,4.4,5.08,1.41,3.42,3.55,1.7,0.359
ATATGTAGGTTACATCCGGGTCATACAGGCTATG,7.27,7.54,4.07,3.35,3.84,3.46,1.19,4.26,0.627,2.41,2.77,3.85,2.26,0.757,3.05,4.01,2.3,2.26
CGATCTAGGTCATCCAGGACAGTGAATACATTGA,7.91,8.21,6.15,1.47,2.27,2.13,1.59,2.41,0.582,3.89,3.01,4.03,4.66,2.18,2.71,3.78,2.35,2.06
TCTAGCAGGCCAGAGGGTCACGCAAGAGGTACGG,0.77,1.31,-0.82,-1.03,0.618,2.62,-0.51,3.55,-0.463,2.84,3.37,3.78,3.41,-0.273,4.06,2.33,-0.0703,0.674
CCTTACGGCTCACTCCAGGTTATAGCATCGGAGT,0.594,-0.0865,-0.339,-0.313,0.301,-0.0761,0.257,0.372,0.095,0.00286,0.313,-0.122,0.148,0.487,-0.0506,1.15,0.628,0.0912
CATATAGGGTCAGCTAGGCCAGAGTAGGGACGGC,2.06,2.63,1.01,0.805,1.9,2.17,-0.332,3.31,0.466,3.96,3.33,4.41,4.49,1.48,4.2,3.37,1.12,1.02
TTACCAAGCTGAGCTGAGGTCGTTGATCCAACTC,-0.796,-0.588,-0.701,-1.02,-1.16,1.06,0.0399,0.708,-1.15,0.0389,0.0127,-0.204,-0.865,0.00802,0.266,2.08,1.17,0.915
CCTTACGGGTCACTGACAGGTTACAGCATTTGGA,3.39,4.02,0.114,-0.264,2.85,3.59,0.0317,4.5,0.367,4.06,3.43,6.18,4.87,1.94,5.36,3.08,0.386,1.01
CCTAGCAGGCCAATCTGGGTCACTCACGGCTTGA,4.16,4.93,-0.714,-0.428,0.645,0.777,-0.161,1.18,-0.509,1.56,2.23,1.18,1.36,0.336,0.802,3.47,0.637,0.103
TTACCAAGGTGAAGGTCGTTTATCCCTCTGTAGA,2.02,3.38,0.35,0.225,0.696,1.7,0.623,1.65,-0.48,2.2,1.99,1.2,1.11,0.869,1.49,2.5,1.18,1.61
